The values below come from PubChem BioAssay (NCATS).

Results filed as inconclusive are left out. Values without a mark were called inactive. The source made the active and inactive calls. The call rests on the fitted dose curve; in most records, active means well fitted cell-killing curve with a large enough effect; inconclusive means small, poorly fitted or top-dose-only effect, or effect the other way; inactive means no such curve, though single readings can be large or run the other way.

The nature of experiment [1]: Quantitative High-Throughput drug screen in 47 multiple myeloma cell lines against the NCATS MIPE library collection: OPM1_PLB cell viability assay (AID 1918989). Further: nearly all actives have a fitted effect of over 40% in size. Summed up:
(§1)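 500 cells/well; MIPE 4.0 drugs pin-transferred; 48 h, 37C, 5% CO2. CellTiter-Glo, 5 min RT, luminescence. Controls: DMSO 100%, media 0%.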

Experiment [2] can be described thus: Quantitative High-Throughput drug screen in 47 multiple myeloma cell lines against the NCATS MIPE library collection: SKMM1_PLB cell viability assay (AID 1919863). Further: nearly all actives have a fitted effect of over 35% in size. On viability: series mostly up to about 46 µM. As to conditions: SKMM1 myeloma viability, CellTiter-Glo ATP, 48 h; viability: active compounds read low. Summed up:
as §1

Experiment [3] in a line: Quantitative High-Throughput drug screen in 47 multiple myeloma cell lines against the NCATS MIPE library collection: XG6_PLB cell viability assay (AID 1919865). Further: nearly all actives have a fitted effect of over 40% in size. Summed up: as §1
Experiment [4] in a line: Quantitative High-Throughput drug screen in 47 multiple myeloma cell lines against the NCATS MIPE library collection: XG1_PLB cell viability assay (AID 1919866). Further: nearly all actives have a fitted effect of over 35% in size. Summed up:
as §1

A short description of experiment [5]: Quantitative High-Throughput drug screen in 47 multiple myeloma cell lines against the NCATS MIPE library collection: PE2_PLB cell viability assay (AID 1919869). Further: nearly all actives have a fitted effect of over 35% in size. Summed up:
as §1

Experiment [6] can be described thus: Quantitative High-Throughput drug screen in 47 multiple myeloma cell lines against the NCATS MIPE library collection: PCM6_Riken cell viability assay (AID 1919870). Further: nearly all actives have a fitted effect of over 30% in size. Summed up: as §1
Experiment [7] is described as follows: Quantitative High-Throughput drug screen in 47 multiple myeloma cell lines against the NCATS MIPE library collection: RPMI8226_ATCC cell viability assay (AID 1919871). Further: nearly all actives have a fitted effect of over 30% in size. In short, it runs like this:
as §1

Experiment [8] can be described thus: Quantitative High-Throughput drug screen in 47 multiple myeloma cell lines against the NCATS MIPE library collection: U266_ATCC cell viability assay (AID 1919864). Further: nearly all actives have a fitted effect of over 35% in size. Summed up:
as §1

Experiment [9] is described as follows: Quantitative High-Throughput drug screen in 47 multiple myeloma cell lines against the NCATS MIPE library collection: UTMC2_PLB cell viability assay (AID 1919868). Further: nearly all actives have a fitted effect of over 55% in size. In short, it runs like this:
as §1

Experiment [10] can be described thus: Quantitative High-Throughput drug screen in 47 multiple myeloma cell lines against the NCATS MIPE library collection: VP6_DJ cell viability assay (AID 1919867). Further: nearly all actives have a fitted effect of over 40% in size. Summed up:
as §1
Potency means the concentration at half of the fitted maximal effect.

Consider `CCC(=O)O[C@]1(C(=O)CCl)[C@@H](C)C[C@H]2[C@@H]3CCC4=CC(=O)C=C[C@]4(C)[C@@]3(F)[C@@H](O)C[C@@]21C`, for which the Potency entry in [1], in experiment [3], in experiment [4], in [5] and in [6] was “inactive” each time. Besides, the viability in experiment [2] is 109%. In addition, the Potency in experiment [7] was 0.0059 µM (active).

`O=C(NCC1CN(c2ccc(N3CCOCC3=O)cc2)C(=O)O1)c1ccc(Cl)s1` (configuration not stated): the Potency result in [1], in experiment [8], in experiment [3], in experiment [4], in experiment [9] and in experiment [5] was “inactive” in each case. Further, the Potency result in experiment [7] was “inactive”. In addition, the viability in [2] was 135%.

With `CNC1CCCN(c2c(F)cc3c(=O)c(C(=O)O)cn(C4CC4)c3c2OC)C1` (configuration not stated), in experiment [1], the Potency was 5.9 µM (active). The viability in experiment [2] was 118%. Further, the Potency entry in [3], in experiment [4], in [5], in experiment [6] and in experiment [7] was “inactive” each time.

Regarding `Nc1nc(F)nc2c1ncn2[C@@H]1O[C@H](CO)[C@@H](O)[C@@H]1O`, the Potency in experiment [1] was 0.743 µM (active); in [2], 0.332 µM (active); in [8], 0.296 µM (active); in experiment [3], 0.209 µM (active); in experiment [4] it was 0.418 µM (active); in experiment [9], 0.235 µM (active). Further, the results for the Potency in experiment [5], in experiment [6] and in experiment [7] were 0.209 µM (active), 0.264 µM (active) and 0.418 µM (active), respectively.

As to `Oc1c(Cl)cc(Cl)c2cccnc12`, the Potency in [1] is 10.5 µM (active); in experiment [2], 18.7 µM (active); in [8], 8.33 µM (active); in experiment [3] it was 4.69 µM (active); in [9] it was 11.8 µM (active); in [5], 9.35 µM (active). In addition, the Potency was 9.35 µM (active) in experiment [6] and 18.7 µM (active) in [7].

As for `CCCOc1ccc(C(=O)OCCN(CC)CC)cc1N`, the Potency result in [1], in experiment [3], in experiment [9], in [5], in [6] and in experiment [7] was “inactive” each time. The viability in experiment [2] is 118%. For the same compound, the Potency in experiment [10] is 9.35 µM (active).

Consider `CC1=CC(=O)c2ccccc2C1=O`, for which the Potency is 23.5 µM (active) in [1]; 16.6 µM (active) in [2]; 14.8 µM (active) in experiment [3]; 16.6 µM (active) in experiment [10]; 4.18 µM (active) in experiment [5]; 18.7 µM (active) in [6].

Turning to `CCOC(=O)c1ccc(OC(=O)CCCCCN=C(N)N)cc1`, the Potency entry in [1], in [3], in experiment [4], in experiment [5] and in experiment [6] was “inactive” in each case. The viability in [2] was 127%.

On to `Cc1nnc(C(=O)NC(C)(C)c2nc(C(=O)NCc3ccc(F)cc3)c(O)c(=O)n2C)o1`, for which the Potency entry in experiment [1], in [8], in [3], in experiment [4], in experiment [10] and in experiment [9] was “inactive” throughout. In addition, the Potency entry in experiment [5], in experiment [6] and in [7] was “inactive” each time. In addition, in [2], the viability is 152%.

As for `CCN1CCCC1CNC(=O)c1cc(S(N)(=O)=O)ccc1OC` (configuration not stated), the Potency entry in experiment [1], in experiment [3], in experiment [4] and in experiment [7] was “inactive” throughout. Also, in experiment [2], the viability is 123%. For the same compound, the Potency in [10] is 5.9 µM (active).

As for `CC(=O)[C@H]1CC[C@H]2[C@@H]3CCC4=CC(=O)CC[C@]4(C)[C@H]3CC[C@]12C`, the Potency in [1] is 8.33 µM (active).

With `O=C(O)C1CCCN(CCC=C(c2ccccc2)c2ccccc2)C1` (configuration not stated), the Potency entry in experiment [1], in [3], in experiment [4], in experiment [5], in experiment [6] and in [7] was “inactive” each time. In addition, in experiment [2], the viability was 122%.

Consider `CC(C)(C)C(=O)OCOP(=O)(COCCn1cnc2c(N)ncnc21)OCOC(=O)C(C)(C)C`, for which the Potency in experiment [1] is 6.62 µM (active); in experiment [2] it was 20.9 µM (active); in [8], 0.332 µM (active); in experiment [3] it was 0.469 µM (active); in experiment [9], 0.526 µM (active); in experiment [5], 0.187 µM (active). Also, in [7], the Potency is 18.7 µM (active).

As to `CNNCc1ccc(C(=O)NC(C)C)cc1`, the Potency result in experiment [1], in experiment [3], in experiment [10], in experiment [5] and in experiment [6] was “inactive” in each case. Moreover, the Potency in experiment [2] was 9.35 µM (active).

`CCOCC(O)COc1ccc(NC(=O)CC[S+](C)C)cc1` (configuration not stated): the Potency result in [1], in experiment [3], in experiment [4], in experiment [10], in experiment [9] and in experiment [5] was “inactive” in each case. Also, the Potency result in experiment [7] was “inactive”. Further, in experiment [2], the viability is 111%.

Take `CN(C)c1ccc(C(=C2C=CC(=[N+](C)C)C=C2)c2ccc(N(C)C)cc2)cc1`: the Potency was 0.0118 µM (active) in experiment [1]; 0.0662 µM (active) in [2]; 0.0833 µM (active) in experiment [3]; 0.0235 µM (active) in experiment [4]; 0.001 µM (active) in experiment [9]; 0.0166 µM (active) in [5]. For the same compound, the Potency in experiment [6] is 0.0372 µM (active); in [7] it was 0.0935 µM (active).

Consider `O=S(=O)(O)CCS`, for which the Potency entry in [1], in experiment [3], in experiment [9] and in experiment [7] was “inactive” throughout. For the same compound, in [2], the viability was 136%.

For `COc1cccc(N(C)C(=S)Oc2ccc3c(c2)CCCC3)n1`, the Potency result in [1], in experiment [9] and in experiment [5] was “inactive” each time. In addition, in experiment [2], the viability is 139%. In addition, the Potency in experiment [7] was 18.7 µM (active).

As to `CO[C@@H]1[C@@H](OC(N)=O)[C@@H](O)[C@H](Oc2ccc3c(O)c(NC(=O)c4ccc(O)c(CC=C(C)C)c4)c(=O)oc3c2C)OC1(C)C`, the Potency in experiment [1] is 5.26 µM (active); in [3], 6.62 µM (active); in experiment [4], 5.9 µM (active); in experiment [5], 6.62 µM (active).

As for `CNS(=O)(=O)Cc1ccc2[nH]cc(CCN(C)C)c2c1`, the Potency entry in experiment [1], in experiment [3], in [6] and in [7] was “inactive” throughout. In addition, the viability in experiment [2] was 112%. Further, the Potency in experiment [5] is 14.8 µM (active).

`COc1cc(NS(=O)(=O)c2ccc(N)cc2)nc(OC)n1`: the Potency entry in experiment [1], in experiment [3], in [5], in experiment [6] and in [7] was “inactive” throughout. Further, the viability in [2] is 133%.

As to `CC(C)C1CCC(C(=O)N[C@H](Cc2ccccc2)C(=O)O)CC1` (some centres not stated), the Potency result in [1], in [3], in [4], in experiment [5] and in [6] was “inactive” in each case. Further, the Potency in [7] is 23.5 µM (active).

Regarding `CN(Cc1cc(Br)cc(Br)c1N)C1CCCCC1`, the Potency result in experiment [1], in [3] and in experiment [9] was “inactive” each time.
